Measured values published in PubChem BioAssay AID1159580 (chemical genetic matrix, 2015).
Values joined by “and” are separate entries in the source; they are usually repeats but may differ in a detail not shown here. Equal entries are not always repeated. Among all 5,500 compounds or so, about 2,000 (36%) were called active. About 18% were inconclusive and are not listed. No stated cut-off is given here; in the data, active means normalized growth mostly below about 0.91 (no sharp cut-off); inconclusive means no clear call, values can overlap the other calls; inactive means mostly above about 0.92. The list shows a part of the results.

Assay: chemical genetic growth profiling, strain panel (AID 1159580);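 further: tested at 20 µM; growth read once vehicle control cultures reached saturation at 30 °C; 1 = growth at the plate median or of vehicle wells; lower values mean less growth of the strain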
Settings: S. cerevisiae deletion strains, growth OD

Measured: normalized growth

CC(=O)[C@@]1(O)CCC2C3C[C@H](C)C4=CC(=O)C=CC4(C)[C@@]3(F)[C@@H](O)C[C@@]21C (stereo partly drawn)
inactive: locus YAL013W, strain DEP1, active compounds read low 0.995 | locus YAL021C, strain ccr4, active compounds read low 0.965 | locus YAL026C, strain drs2, active compounds read low 0.966 | locus YAL030W, strain snc1, active compounds read low 0.961 | locus YBL061C, strain skt5, active compounds read low 0.976 | locus YBR009C, strain hhf1, active compounds read low 0.931 | locus YBR021W, strain FUR4, active compounds read low 0.99 | locus YBR023C, strain chs3, active compounds read low 0.969 | locus YBR171W, strain sec66, active compounds read low 0.973 | locus YBR229C, strain ROT2, active compounds read low 1.01 | locus YBR231C, strain swc5, active compounds read low 0.975 | locus YBR279W, strain paf1, active compounds read low 0.98 | locus YCL011C, strain gbp2, active compounds read low 0.964 | locus YCL016C, strain dcc1, active compounds read low 0.963 | locus YCL029C, strain bik1, active compounds read low 0.997 | locus YCL069W, strain vba3, active compounds read low 0.979 | locus YCR088W, strain abp1, active compounds read low 0.973 | locus YDL005C, strain med2, active compounds read low 0.962 | locus YDL035C, strain GPR1, active compounds read low 0.986 | locus YDL040C, strain nat1, active compounds read low 0.983 | locus YDL074C, strain BRE1, active compounds read low 0.981 | locus YDL101C, strain DUN1, active compounds read low 1.02 | locus YDL134C, strain PPH21, active compounds read low 0.99 | locus YDL185W, strain tfp1, active compounds read low 1.03 | locus YDL192W, strain arf1, active compounds read low 1.01 | locus YDR001C, strain nth1, active compounds read low 0.977 | locus YDR069C, strain doa4, active compounds read low 0.969 | locus YDR101C, strain arx1, active compounds read low 0.971 | locus YDR137W, strain rgp1, active compounds read low 0.975 | locus YDR150W, strain NUM1, active compounds read low 0.991 | locus YDR159W, strain sac3, active compounds read low 0.929 | locus YDR162C, strain NBP2, active compounds read low 0.984 | locus YDR195W, strain ref2 0.98 | locus YDR297W, strain sur2, active compounds read low 0.975 | locus YDR318W, strain mcm21, active compounds read low 1.01 | locus YDR334W, strain swr1, active compounds read low 0.976 | locus YDR335W, strain msn5, active compounds read low 0.965 | locus YDR388W, active compounds read low 1.01 | locus YDR392W, strain spt3, active compounds read low 0.936 | locus YDR502C, strain sam2, active compounds read low 1.01 | locus YEL003W, strain gim4, active compounds read low 0.971 | locus YEL037C, strain rad23, active compounds read low 0.975 | locus YEL061C, strain CIN8 (second series), active compounds read low 0.962 | locus YEL061C, strain CIN8, active compounds read low 0.989 | locus YER015W, strain faa2, active compounds read low 0.977 | locus YER016W, strain bim1, active compounds read low 0.933 | locus YER110C, active compounds read low 1.02 | locus YER111C, strain swi4, active compounds read low 0.969 | locus YER155C, strain BEM2 (second series), active compounds read low 1.03 | locus YER155C, strain BEM2, active compounds read low 1.01 | locus YER167W, strain BCK2, active compounds read low 0.988 | locus YFR010W, strain ubp6, active compounds read low 0.953 | locus YGL078C, strain dbp3, active compounds read low 1 | locus YGL086W, strain mad1, active compounds read low 0.985 | locus YGL167C, strain pmr1, active compounds read low 0.977 | locus YGL173C, strain kem1, active compounds read low 0.976 | locus YGL227W, strain vid30, active compounds read low 0.988 | locus YGL240W, strain doc1, active compounds read low 0.955 | locus YGL248W, strain PDE1, active compounds read low 1.01 | locus YGL253W, strain hxk2, active compounds read low 0.961 | locus YGR078C, strain PAC10, active compounds read low 1 | locus YGR135W, strain pre9, active compounds read low 1.05 | locus YGR252W, strain gcn5, active compounds read low 1.08 | locus YHR013C, strain ard1, active compounds read low 0.905 | locus YHR027C, strain rpn1, active compounds read low 0.971 | locus YHR030C, strain SLT2, active compounds read low 0.979 and 0.988 | locus YHR079C, strain IRE1 (second series), active compounds read low 1.01 | locus YHR079C, strain IRE1, active compounds read low 0.971 | locus YHR094C, strain hxt1, active compounds read low 1.01 | locus YHR129C, strain ARP1, active compounds read low 1.01 | locus YHR142W, strain chs7, active compounds read low 0.96 | locus YHR200W, strain rpn10, active compounds read low 1.01 | locus YIL066C, strain RNR3, active compounds read low 0.996 | locus YIL073C, strain SPO22, active compounds read low 1.02 | locus YIL125W, strain kgd1, active compounds read low 1 | locus YIR030C, strain dcg1, active compounds read low 1 | locus YJL092W, strain hpr5, active compounds read low 0.983 | locus YJL095W, strain BCK1 (second series), active compounds read low 0.985 | locus YJL095W, strain BCK1, active compounds read low 1.02 and 0.999 | locus YJL115W, strain asf1, active compounds read low 0.954 | locus YJL129C, strain trk1, active compounds read low 0.968 | locus YJL134W, strain LCB3, active compounds read low 1.01 | locus YJL154C, strain vps35, active compounds read low 0.984 | locus YJL164C, strain tpk1, active compounds read low 0.937 | locus YJL166W, strain qcr8, active compounds read low 0.979 | locus YJL168C, strain set2, active compounds read low 1 | locus YJL187C, strain SWE1 (second series), active compounds read low 1.02 | locus YJR043C, strain POL32, active compounds read low 0.99
